HT1080 IDH1KD tx: qHTS for induction of synthetic lethality in tumor cells producing 2HG: qHTS for the HT-1080-IDH1KD cell line. HT-1080 IDH1 knockdown viability, ATP luminescence, 48 h. Potency, µM (doses to about 46.1 µM), inactives show at the top dose activity, negative = toxicity, actives largely listed as cytotoxic. actives 2% (n = 360,000);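 further: 0% = DMSO wells and -100% = cell-free medium wells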
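CellTiter-Glo luminescence after 48 h compound exposure at 37 degrees C of IDH1-knockdown HT-1080 cells in 5% FBS RPMI. %Activity scaled between DMSO wells and cell-free media wells, with curves fitted and assigned curve classes.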
HT1080-NT tox: qHTS for induction of synthetic lethality in tumor cells producing 2HG: qHTS for the HT-1080-NT fibrosarcoma cell line | actives 1.6% (n = 360,000) | AID 686970, 2013 | HT-1080-NT fibrosarcoma viability, CellTiter-Glo ATP luminescence, 48 h | Potency, µM (top dose mostly 46.1 µM), for the others: at the top dose activity, negative = less viability, most hits filed as cytotoxic;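 further: NT is the 2HG producing partner of a matched IDH1 knockdown line; 0% = DMSO-treated cells and -100% = media-only wells without cells; nearly all actives have a fitted effect of over 55% in size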
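750 cells/well, RPMI + 5% FBS; 2 h settle, compound pin-transfer, 48 h at 37 degrees C. CellTiter-Glo 10 min RT, luminescence. Normalized to DMSO and media-only wells.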
DT40 TDP1 CPT: qHTS for Inhibitors of human tyrosyl-DNA phosphodiesterase 1 (TDP1): qHTS in cells in presence of CPT; actives 12% (n = 420,000); Potency, µM (titrated, usually from 46.2 µM), inactives show top-dose activity change, negative = growth inhibition, usual class: inhibitors; chicken DT40 Tdp1-/-;hTDP1 cells + 20 nM CPT, ATP luminescence, 48 h; further: nearly all actives have a fitted effect of over 55% in size
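Chicken DT40 Tdp1-/- cells complemented with human TDP1, 400 cells/well, exposed to compounds plus 20 nM camptothecin for at least 48 h at 37 C; viability read as ATP content by CellTiter-Glo luminescence.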
KB-V1 MDR tox: qHTS assay for MDR1-selective chemotherapeutics: Primary screen using the drug-selected MDR subline cells KB-V1; KB-V1 MDR cells viability, CellTiter-Glo, 72 h; Potency, µM (titrated, usually from 46.1 µM), usual class: cytotoxic; actives 3.4% (n = 400,000); AID 1347076, 2019; further: nearly all actives have a fitted effect of over 60% in size
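Cytotoxicity via CellTiter-Glo luminescence after 72 h compound exposure at 37 degrees C. Cells: drug-selected KB-V1 line, DMEM phenol-red free plus 10% FBS. Compounds tested at multiple concentrations; normalized data fitted to concentration-effect curves.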
KB-3-1 tox: qHTS assay for MDR1-selective chemotherapeutics: Primary screen using the parental adenocarcinoma cell KB-3-1; KB-3-1 viability, CellTiter-Glo ATP luminescence, 72 h; Potency, µM (highest dose often 46.1 µM), actives largely listed as cytotoxic; actives 1.4% (n = 400,000); AID 1347075, 2019; further: nearly all actives have a fitted effect of over 60% in size
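Using CellTiter-Glo luminescence, growth of non-resistant KB-3-1 adenocarcinoma cells is assessed 72 h after pin-tool compound addition at 37 °C. Normalized responses across the concentration series yield fitted curves.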
DT40 TDP1 no CPT: qHTS for Inhibitors of human tyrosyl-DNA phosphodiesterase 1 (TDP1): qHTS in cells in absence of CPT | DT40 Tdp1-/- hTDP1 cells, no CPT, ATP luminescence, 48 h | Potency, µM (series often up to 46.2 µM), for the others: top-dose activity change, negative = growth inhibition, most hits filed as inhibitors | actives 15% (n = 420,000); further: nearly all actives have a fitted effect of over 55% in size
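Luminescent ATP content (CellTiter-Glo) served as the growth readout. Knockout chicken DT40 cells expressing human TDP1 were exposed to compounds without camptothecin for a minimum 48 hr at 37 °C.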
Active calls of the source: *; i = inactive; ? = inconclusive; / = no result given; [ ] = another dose, or the depositor's remark. Only some compounds are listed: those with a hit (about 19% of all), similar ones and a draw of the others. The call rests on the fitted dose curve; in most records, active means well fitted curve in the direction sought with a large enough effect; inconclusive means small, poorly fitted or top-dose-only effect, or another doubt; inactive means no such curve, though single readings can be large; an effect the other way counts as inactive or inconclusive. Unless noted, on the % scale 0 is the no-effect control and ±100 the full control effect; potency means the concentration at half of the fitted maximal effect.

SMILES	HT1080 IDH1KD tx	HT1080-NT tox	DT40 TDP1 CPT	KB-V1 MDR tox	KB-3-1 tox	DT40 TDP1 no CPT
COc1ccc(NC(=S)N2CCN(c3ccc([N+](=O)[O-])cc3)CC2)cc1OC	-13.6%	-22.3%	10.3µM*	?	i	11.6µM*
CC(C)/C(O)=C1/C(=O)OC(c2ccoc2)[C@@]2(C)C(O)C(O)[C@@]34OC5(C)OC67CC(C)(C(O)[C@@]6(O)C(O)[C@@]3(O5)C12)C(CC(=O)O)[C@@]74C (some centres not stated)	/	/	10.2%	/	/	-4.5%
C=Cc1ccc(Cn2c(C(=O)O)c(CNC3CCCCC3)c3ccc(OC)cc32)cc1	/	/	20.6µM*	i	i	20.6µM*
COc1ccc(NS(=O)(=O)c2ccc3[nH]c(=O)ccc3c2)cc1OC	/	/	-19.9%	?	i	-29.7%
CC(=O)Nc1ccc(OCCC[n+]2ccccc2)cc1	9.4%	0.7%	-3.1%	?	i	22.2%
Clc1cccc(-c2nc(NCCN3CCOCC3)c3ccccc3n2)c1	?	?	?	20.6µM*	i	?
Cc1cc(/C=N/n2cnnc2)c(C)n1-c1ccc(C(=O)O)cc1	4.9%	0.1%	-23.4%	i	i	7.2%
CC(c1ccccc1)N1CCn2c(nc3cc(NC(=O)c4cccs4)ccc32)C1 (configuration not stated)	17.0%[9.24 µM]	?	25.9µM*	?	i	?
COc1cccc(-c2ccc3c(c2)O[C@H](CN(C)C(=O)c2ccccc2F)[C@H](C)CN([C@H](C)CO)S3(=O)=O)c1	-11.4%	7.8%	?	?	?	20.6µM*
Oc1ccc(Br)cc1-c1nc2cnccn2c1NC1CCCCC1	-18.0%	?	-19.0%	i	i	-24.7%
CN(C(=O)c1ccc(OC2CCN(S(=O)(=O)N(C)C)CC2)cc1)C1CCCCC1	6.2%	-1.0%	20.6µM*	i	i	?
O=Cc1cc(CCC(=O)O)ccc1O	8.5%	0.4%	-22.3%	?	i	?
CCCCCCCN1C2=NCCN2c2ccccc21	-11.8%	-18.9%	11.6µM*	i	?	18.4µM*
O=C(NCc1ccccc1)C(c1ccccc1)N(C(=O)c1csnn1)c1ccccc1 (configuration not stated)	1.7%	-3.1%	?	?	i	18.4µM*
Cc1cc(C)c(NC(=O)CSc2cn(CC(=O)N3CCOCC3)c3ccccc23)c(C)c1	/	/	-10.4%	/	/	-26.7%
CNc1nc(-c2ccc3c(c2)CCN3C(=O)c2ccc(F)cc2)cs1	-3.5%	-8.0%	?	?	i	?
CCn1c(=O)c(CCC(=O)NCC2CCCO2)c(C)c2c(C)nn(-c3ccc(C)cc3)c21 (configuration not stated)	-0.1%	-0.4%	23.1µM*	i	i	?
CCOc1ccc(C(=O)Nc2ccc(S(=O)(=O)Nc3nc(C)cc(C)n3)cc2)cc1OC	/	/	-27.9%	/	/	-20.1%
CCC1CN(C(=O)N2CCC(C(=O)NCCN(CC)CC)CC2)c2cc(C)ccc2O1 (configuration not stated)	/	/	-12.7%	/	/	-19.8%
Cc1ccc(NC(=S)N(CCN(C)C)C(C)c2ccco2)cc1Cl (configuration not stated)	-4.9%	20.3%	?	i	i	?
CC(C)c1nnc(NC(=O)CCS(=O)(=O)c2ccccc2)s1	?	?	16.4µM*	i	i	?
CC1CCN(S(=O)(=O)c2ccc3c(ccc(=O)n3CC(=O)NCc3ccccc3Cl)c2)CC1	/	/	18.4µM*	i	i	?
Cn1c(=NC(=O)c2ccccc2[N+](=O)[O-])sc2cc(S(C)(=O)=O)ccc21	-16.7%	-1.6%	-24.0%	i	i	-18.4%
COc1ccc(NCC(=O)Nc2ccc(Br)cc2F)c(OC)c1	-4.9%	?	?	i	i	13µM*
CCN(CC)c1ccc(/C=N/NC(=S)NCc2ccccc2)c(O)c1	?	-27.8%	?	i	7.31µM*	?
SMILES	HT1080 IDH1KD tx	HT1080-NT tox	DT40 TDP1 CPT	KB-V1 MDR tox	KB-3-1 tox	DT40 TDP1 no CPT
COc1ccc(CNC(=O)/C=C/c2ccccc2[N+](=O)[O-])cc1	1.5%	-16.1%	-6.5%	i	i	-13.2%
CCOC(=O)c1c(-c2ccc(C)cc2)csc1NC(=O)C1CCCO1 (configuration not stated)	3.2%	16.7%	?	i	i	25.9µM*
Cc1cc(C)c(NC(=O)CSc2nnc(SCC(=O)Nc3c(C)cc(C)cc3C)n2N)c(C)c1	6.8%	10.9%	14.6µM*	i	i	?
COc1ccc(NC(=O)c2sc3nc(N4CCOCC4)c4c(c3c2N)CC(C)(C)OC4)cc1	10.0%	16.4%	-29.2%	?	i	11.1%
Cc1ccc(-c2cc(C(=O)N3CCN(c4ccc(F)cc4)CC3)c3ccccc3n2)o1	-21.7%	-5.8%	?	?	?	29.1µM*
CC(C)Oc1ccc(S(=O)(=O)N2CCCCC2)cc1NC(=O)C1CCC1	-3.6%	-13.3%	?	i	i	?
O=C1CCC(c2ccccc2)N1C(=O)c1cccnc1 (configuration not stated)	3.9%	13.2%	-1.4%	i	i	-3.6%
Cc1ccn2c(Nc3ccccc3C)c(-c3cccnc3)nc2c1	-9.9%	9.9%	16.4µM*	i	i	?
COc1ccc(NC(=O)c2nnn(CC(=O)Nc3cc(C)cc(C)c3)c2N)c(OC)c1	/	/	-15.5%	i	i	-20.4%
CCN(CC(=O)NCc1ccc(F)cc1)C(=O)COc1ccc(C)c(C)c1	-2.3%	0.6%	-24.9%	18.4µM*	i	?
N#Cc1cccc(C(=O)N(CCc2ccccc2)Cc2cccs2)c1	-13.4%	-7.3%	?	i	i	25.9µM*
COc1ccc(CCn2c(C3CCCCC3)nc3c(c(=O)c4ccccc4n3C)c2=O)cc1OC	-1.6%	0.0%	?	?	i	?
O=C(C[C@H]1C[C@H](C(=O)N2CCCCC2)[C@@]2(CCc3ccccc3)c3[nH]c4cc(-c5ccco5)ccc4c3CCN2C1=O)NCc1cccc(C(F)(F)F)c1	0.7%	-2.6%	?	i	i	20.6µM*
Oc1c(CN2CCCCC2)cc(Br)c2cccnc12	?	?	5.17µM*	?	13µM*	5.17µM*
